From the supplement of paper PMC9262897, “Low-cost anti-mycobacterial drug discovery using engineered E. coli” (Nature Communications, 2022)
Where a name gives a salt, the structure may show the parent alone. ± gives the standard deviation of the averaged measurements.

Columns and labels:
Experiment in all cases: growth (OD600 after 10 h); higher = more growth (less inhibition)
[1] = tested on: E. coli TESEC Alr+ wild-type control; conditions: compound 0.1 mM; raw OD600 reference: median of DMSO wells 0.241, cell-free background 0.041
Procedure: (§1)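 TESEC Mtb Alr E. coli, or the Alr+ wild-type control, in 384-well plates with Prestwick library compounds at 0.1 mM and 1% DMSO, across arabinose induction levels of 1E3 to 1E7 nM. Growth is read as OD600 after 10 h at 37 °C in triplicate biological replicates.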

[2] = tested on: E. coli TESEC Mtb Alr; conditions: compound 0.1 mM
Procedure: as §1

[3] = tested on: E. coli TESEC Mtb Asd; conditions: compound 0.1 mM
Procedure: (§2)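 TESEC E. coli strains in which the native enzyme is deleted and replaced by arabinose-inducible Mtb Asd, DapB, CysH or TrpD, each grown in its selective medium. Strains were screened against the Prestwick library at 0.1 mM and 1% DMSO in 384-well format at low and high arabinose induction. Growth is read as OD600 after 10 h in triplicate.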

[4] = tested on: E. coli TESEC Mtb DapB; conditions: compound 0.1 mM
Procedure: as §2

[5] = tested on: E. coli TESEC Alr+ wild-type control; conditions: compound 0.1 mM; raw OD600 reference: median of DMSO wells 0.49, cell-free background 0.052
Procedure: (§3)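 TESEC Mtb Alr E. coli (ΔaraC ΔtolC ΔentC Δalr ΔdadX, arabinose-inducible Mtb Alr) or the Alr+ wild-type control strain, grown in defined M9-fructose medium without D-alanine in 96-well plates with Prestwick library compounds at 0.1 mM and 1% DMSO. Low Alr induction is 0.1 µM arabinose and high induction is 10 mM arabinose.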

[6] = tested on: E. coli TESEC Mtb Alr; conditions: compound 0.1 mM; remark: listed apart in the source
Procedure: as §3

[7] = arabinose 1000 nM, raw OD600 reference: median of DMSO wells 0.294, cell-free background 0.041
[8] = arabinose 10000 nM, raw OD600 reference: median of DMSO wells 0.264, cell-free background 0.041
[9] = arabinose 100000 nM, raw OD600 reference: median of DMSO wells 0.201, cell-free background 0.041
[10] = arabinose 1000000 nM, raw OD600 reference: median of DMSO wells 0.193, cell-free background 0.041
[11] = arabinose 10000000 nM, raw OD600 reference: median of DMSO wells 0.146, cell-free background 0.041
[12] = arabinose induction (level): High, raw OD600 reference: median of DMSO wells 0.331, cell-free background 0.041
[13] = arabinose induction (level): Low, raw OD600 reference: median of DMSO wells 0.417, cell-free background 0.041
[14] = arabinose induction (level): High, raw OD600 reference: median of DMSO wells […], cell-free background 0.041
[15] = arabinose induction (level): Low, raw OD600 reference: median of DMSO wells 0.227, cell-free background 0.041
[16] = arabinose 100 nM, raw OD600 reference: median of DMSO wells 0.413, cell-free background 0.052
[17] = arabinose 10000000 nM, raw OD600 reference: median of DMSO wells […], cell-free background 0.052

Compound | growth [1] | growth [2, 7] | growth [2, 8] | growth [2, 9] | growth [2, 10] | growth [2, 11] | growth [3, 12] | growth [3, 13] | growth [4, 14] | growth [4, 15] | growth [5] | growth [6, 16] | growth [6, 17]
N/C(=N\C(=O)c1nc(Cl)c(N)nc1N)NCc1ccccc1 [Benzamil hydrochloride] | 0.14 ± 0.0042 | 0.196 ± 0.0093 | 0.256 ± 0.0065 | 0.15 ± 0.0096 | 0.111 ± 0.0026 | 0.161 ± 0.0069 | 0.163 ± 0.006 | 0.199 ± 0.0084 | 0.213 ± 0.023 | 0.232 ± 0.013 | 0.502 ± 0.034 | 0.41 ± 0.0064 | 0.299 ± 0.0065
Cc1cccc(N(C)C(=S)Oc2ccc3ccccc3c2)c1 [Tolnaftate] | 0.255 ± 0.019 | 0.272 ± 0.02 | 0.268 ± 0.012 | 0.165 ± 0.016 | 0.11 ± 0.011 | 0.163 ± 0.0066 | 0.281 ± 0.07 | 0.246 ± 0.047 | 0.174 ± 0.012 | 0.243 ± 0.029 | 0.465 ± 0.0063 | 0.384 ± 0.015 | 0.264 ± 0.064
c1ccc([C@H]2CN3CCSC3=N2)cc1 [Levamisole hydrochloride] | 0.253 ± 0.0028 | 0.286 ± 0.0062 | 0.279 ± 0.005 | 0.209 ± 0.017 | 0.186 ± 0.0053 | 0.142 ± 0.0042 | 0.364 ± 0.033 | 0.428 ± 0.026 | 0.182 ± 0.0088 | 0.214 ± 0.023 | 0.511 ± 0.054 | 0.413 ± 0.0046 | 0.353 ± 0.019
COc1c(O[C@@H]2O[C@H](CO)[C@@H](O)[C@H](O)[C@H]2O)cc2c(c1OC)-c1ccc(SC)c(=O)cc1[C@@H](NC(C)=O)CC2 [Thiocolchicoside] | 0.254 ± 0.01 | 0.307 ± 0.0068 | 0.275 ± 0.0073 | 0.229 ± 0.023 | 0.186 ± 0.0019 | 0.149 ± 0.0088 | 0.271 ± 0.091 | 0.291 ± 0.082 | 0.206 ± 0.024 | 0.236 ± 0.015 | 0.51 ± 0.076 | 0.414 ± 0.011 | 0.35 ± 0.023
O=C(O)Cc1sc(-c2ccccc2)nc1-c1ccc(Cl)cc1 [Fentiazac] | 0.168 ± 0.0065 | 0.17 ± 0.0076 | 0.137 ± 0.0036 | 0.165 ± 0.0017 | 0.152 ± 0.0063 | 0.158 ± 0.0089 | 0.189 ± 0.0056 | 0.187 ± 0.018 | 0.206 ± 0.012 | 0.223 ± 0.029 | 0.286 ± 0.012 | 0.141 ± 0.064 | 0.14 ± 0.033
N=C(N)NC(=O)Cc1c(Cl)cccc1Cl [Guanfacine hydrochloride] | 0.241 ± 0.0058 | 0.287 ± 0.0063 | 0.26 ± 0.0052 | 0.236 ± 0.018 | 0.143 ± 0.0065 | 0.165 ± 0.0022 | 0.43 ± 0.13 | 0.444 ± 0.018 | 0.19 ± 0.015 | 0.214 ± 0.026 | 0.485 ± 0.018 | 0.406 ± 0.0086 | 0.329 ± 0.018
C[C@]12CC[C@H]3C(=CCc4cc(O)ccc43)[C@@H]1CCC2=O [Equilin] | 0.126 ± 0.0019 | 0.17 ± 0.0095 | 0.226 ± 0.0079 | 0.154 ± 0.0054 | 0.0878 ± 0.0015 | 0.125 ± 0.0018 | 0.159 ± 0.0023 | 0.258 ± 0.044 | 0.174 ± 0.0089 | 0.183 ± 0.017 | 0.424 ± 0.0094 | 0.388 ± 0.0096 | 0.163 ± 0.0075
CC[C@@H]1C(=O)OC[C@@H]1Cc1cncn1C [Pilocarpine nitrate] | 0.231 ± 0.0064 | 0.247 ± 0.037 | 0.244 ± 0.011 | 0.204 ± 0.032 | 0.18 ± 0.0025 | 0.145 ± 0.0063 | 0.222 ± 0.012 | 0.279 ± 0.044 | 0.199 ± 0.016 | 0.222 ± 0.023 | 0.674 ± 0.05 | 0.391 ± 0.0052 | 0.319 ± 0.044
CC(=O)N[C@@H](CC(C)C)C(=O)O [N-Acetyl-L-leucine] | 0.243 ± 0.013 | 0.292 ± 0.016 | 0.259 ± 0.004 | 0.219 ± 0.0097 | 0.192 ± 0.0042 | 0.134 ± 0.0046 | 0.378 ± 0.077 | 0.476 ± 0.0098 | 0.206 ± 0.0033 | 0.205 ± 0.0021 | 0.637 ± 0.023 | 0.41 ± 0.013 | 0.349 ± 0.0042
COc1c(N2CCNC(C)C2)c(F)cc2c(=O)c(C(=O)O)cn(C3CC3)c12 (stereo unspecified) [Gatifloxacin] | 0.0447 ± 0.0053 | 0.0402 ± 0.00046 | 0.0396 ± 0.0002 | 0.04067 ± 0.00032 | 0.03983 ± 0.00029 | 0.0409 ± 0.00055 | 0.0508 ± 0.0018 | 0.0482 ± 0.0013 | 0.04873 ± 0.00025 | 0.04953 ± 0.00047 | 0.05293 ± 0.00023 | 0.0533 ± 0.00079 | 0.0521 ± 0.0016
CC(C)(Sc1cc(C(C)(C)C)c(O)c(C(C)(C)C)c1)Sc1cc(C(C)(C)C)c(O)c(C(C)(C)C)c1 [Probucol] | 0.248 ± 0.0044 | 0.298 ± 0.014 | 0.259 ± 0.0043 | 0.236 ± 0.028 | 0.172 ± 0.0035 | 0.173 ± 0.02 | 0.344 ± 0.1 | 0.408 ± 0.093 | 0.207 ± 0.014 | 0.22 ± 0.016 | 0.583 ± 0.039 | 0.407 ± 0.0098 | 0.366 ± 0.015
N#CC(c1ccc(Cl)cc1)c1c(Cl)cc(-n2ncc(=O)[nH]c2=O)cc1Cl (stereo unspecified) [Diclazuril] | 0.0414 ± 0.00047 | 0.0423 ± 0.004 | 0.0402 ± 0.0002 | 0.0425 ± 0.0014 | 0.0405 ± 0.00045 | 0.0479 ± 0.0017 | 0.048 ± 0.0019 | 0.0482 ± 0.002 | 0.0518 ± 0.0015 | 0.0496 ± 0.0011 | 0.156 ± 0.17 | 0.0632 ± 0.00095 | 0.0529 ± 0.00089
CC(N)C12CC3CC(CC(C3)C1)C2 (stereo unspecified) [Rimantadine Hydrochloride] | 0.228 ± 0.0089 | 0.293 ± 0.0047 | 0.2629 ± 0.0005 | 0.207 ± 0.025 | 0.18 ± 0.0024 | 0.151 ± 0.006 | 0.209 ± 0.019 | 0.497 ± 0.07 | 0.195 ± 0.021 | 0.232 ± 0.025 | 0.583 ± 0.077 | 0.407 ± 0.009 | 0.345 ± 0.011
CC(=O)c1ccc(S(=O)(=O)NC(=O)NC2CCCCC2)cc1 [Acetohexamide] | 0.253 ± 0.0047 | 0.284 ± 0.0099 | 0.242 ± 0.0032 | 0.191 ± 0.024 | 0.162 ± 0.0024 | 0.156 ± 0.0038 | 0.268 ± 0.082 | 0.455 ± 0.029 | 0.19 ± 0.0083 | 0.232 ± 0.024 | 0.526 ± 0.01 | 0.405 ± 0.0044 | 0.316 ± 0.0099
CN1CCN2c3ncccc3Cc3ccccc3C2C1 (stereo unspecified) [Mirtazapine] | 0.217 ± 0.0068 | 0.281 ± 0.0088 | 0.2774 ± 0.0027 | 0.225 ± 0.025 | 0.182 ± 0.021 | 0.162 ± 0.0043 | 0.261 ± 0.11 | 0.29 ± 0.013 | 0.212 ± 0.0063 | 0.249 ± 0.019 | 0.468 ± 0.035 | 0.414 ± 0.014 | 0.336 ± 0.014
C#Cc1cccc(Nc2ncnc3cc(OCCOC)c(OCCOC)cc23)c1 [Erlotinib] | 0.193 ± 0.0065 | 0.256 ± 0.01 | 0.236 ± 0.0081 | 0.202 ± 0.0068 | 0.146 ± 0.0076 | 0.185 ± 0.01 | 0.349 ± 0.093 | 0.303 ± 0.066 | 0.161 ± 0.0058 | 0.201 ± 0.0093 | 0.436 ± 0.03 | 0.411 ± 0.005 | 0.35 ± 0.012
CN(Cc1ccc(C(C)(C)C)cc1)Cc1cccc2ccccc12 [Butenafine Hydrochloride] | 0.182 ± 0.0021 | 0.177 ± 0.0088 | 0.2 ± 0.0095 | 0.147 ± 0.0047 | 0.0789 ± 0.0012 | 0.116 ± 0.0035 | 0.204 ± 0.012 | 0.182 ± 0.019 | 0.15 ± 0.019 | 0.169 ± 0.02 | 0.399 ± 0.012 | 0.312 ± 0.013 | 0.11 ± 0.0097
